Data taken from article PMC8384837, “Expanding the binding specificity for RNA recognition by a PUF domain”.
Numbering of substitutions follows the chain as printed.

Tests used:
Test in all cases: yeast three-hybrid, YBZ-1, SC-Leu-His + 0.5 mM 3-AT, 4 days
Settings in all cases: tags: N-Gal4 AD-HA kept; label: inside an RPR1-promoter hybrid RNA with tandem MS2 sites; ssRNA
PUM1 PUF domain R5-TSR = PUM1 PUF domain R5-TSR (Homo sapiens, UniProt Q14671 828-1176, C1007T;R1008S;Q1011R)
Summary of the method: (§1)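 Repeat regions from input (SC-Leu) and selection (SC-Leu-His + 0.5 mM 3-AT) plates were PCR-amplified and Illumina-sequenced after four days of growth. The cells were strain YBZ-1 with a LexA–MS2 coat fusion and a HIS3 reporter, co-expressing Pumilio-1 PUF domain libraries and matching RNA elements from a centromeric plasmid. The interaction score is the log change in variant frequency from input to selection, taken in log2 with a pseudocount of 1 for absent variants.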

PUM1 PUF domain R5-QQR = PUM1 PUF domain R5-QQR (Homo sapiens, UniProt Q14671 828-1176, C1007Q;R1008Q;Q1011R)
Summary of the method: as §1

PUM1 PUF domain R5-RKI = PUM1 PUF domain R5-RKI (Homo sapiens, UniProt Q14671 828-1176, C1007R;R1008K;Q1011I)
Summary of the method: as §1

PUM1 PUF domain R5-RHG = PUM1 PUF domain R5-RHG (Homo sapiens, UniProt Q14671 828-1176, C1007R;R1008H;Q1011G)
Summary of the method: as §1

PUM1 PUF domain R7-RML = PUM1 PUF domain R7-RML (Homo sapiens, UniProt Q14671 828-1176, S1079R;N1080M;E1083L)
Summary of the method: as §1

PUM1 PUF domain R1-RVS = PUM1 PUF domain R1-RVS (Homo sapiens, UniProt Q14671 828-1176, S863R;R864V;Q867S)
Summary of the method: as §1

PUM1 PUF domain R1-RGS = PUM1 PUF domain R1-RGS (Homo sapiens, UniProt Q14671 828-1176, S863R;R864G;Q867S)
Summary of the method: as §1

PUM1 PUF domain R1-RRK = PUM1 PUF domain R1-RRK (Homo sapiens, UniProt Q14671 828-1176, S863R;Q867K)
Summary of the method: as §1

PUM1 PUF domain R4-WSR = PUM1 PUF domain R4-WSR (Homo sapiens, UniProt Q14671 828-1176, N971W;H972S;Q975R)
Summary of the method: as §1

PUM1 PUF domain R4-CNI = PUM1 PUF domain R4-CNI (Homo sapiens, UniProt Q14671 828-1176, N971C;H972N;Q975I)
Summary of the method: as §1

PUM1 PUF domain R6-FYS = target: T1, PUM1 PUF domain R6-FYS (Homo sapiens, UniProt Q14671 828-1176, N1043F;Q1047S)
T1 sequence: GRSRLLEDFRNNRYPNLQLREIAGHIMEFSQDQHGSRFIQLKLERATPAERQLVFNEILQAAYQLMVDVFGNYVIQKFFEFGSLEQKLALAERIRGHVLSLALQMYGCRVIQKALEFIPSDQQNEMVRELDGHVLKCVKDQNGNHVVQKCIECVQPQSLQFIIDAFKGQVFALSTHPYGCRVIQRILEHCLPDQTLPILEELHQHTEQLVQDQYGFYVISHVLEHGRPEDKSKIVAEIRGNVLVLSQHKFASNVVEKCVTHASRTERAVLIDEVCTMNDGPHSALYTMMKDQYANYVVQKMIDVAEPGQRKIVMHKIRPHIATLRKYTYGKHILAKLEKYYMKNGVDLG
Summary of the method: as §1

PUM1 PUF domain R6-GYR = target: T2, PUM1 PUF domain R6-GYR (Homo sapiens, UniProt Q14671 828-1176, N1043G;Q1047R)
T2 sequence: T1 sequence with F216G, S220R
Summary of the method: as §1

PUM1 PUF domain R6-GFA = target: T3, PUM1 PUF domain R6-GFA (Homo sapiens, UniProt Q14671 828-1176, N1043G;Y1044F;Q1047A)
T3 sequence: T1 sequence with F216G, Y217F, S220A
Summary of the method: as §1

PUM1 PUF domain R6-MYS = target: T4, PUM1 PUF domain R6-MYS (Homo sapiens, UniProt Q14671 828-1176, N1043M;Q1047S)
T4 sequence: T1 sequence with F216M
Summary of the method: as §1

PUM1 PUF domain R5-PMG = PUM1 PUF domain R5-PMG (Homo sapiens, UniProt Q14671 828-1176, C1007P;R1008M;Q1011G)
Summary of the method: as §1

PUM1 PUF domain R8-RHE = PUM1 PUF domain R8-RHE (Homo sapiens, UniProt Q14671 828-1176, N1122R;Y1123H;Q1126E)
Summary of the method: as §1

PUM1 PUF domain R3-RVS = PUM1 PUF domain R3-RVS (Homo sapiens, UniProt Q14671 828-1176, C935R;R936V;Q939S)
Summary of the method: as §1

PUM1 PUF domain R3-LSR = PUM1 PUF domain R3-LSR (Homo sapiens, UniProt Q14671 828-1176, C935L;R936S;Q939R)
Summary of the method: as §1

PUM1 PUF domain R3-LFA = PUM1 PUF domain R3-LFA (Homo sapiens, UniProt Q14671 828-1176, C935L;R936F;Q939A)
Summary of the method: as §1

PUM1 PUF domain R4-NFS = PUM1 PUF domain R4-NFS (Homo sapiens, UniProt Q14671 828-1176, H972F;Q975S)
Summary of the method: as §1

Sequence: GGCUAGAACUAGUGGAUCCCCCGGCGCCCGGCGGCUCGAGCCCGGGUAAGUGUCAAUAGUCUGCAUGCCGCCGGGCGCCAUGCCUGCAGGUCGACUCUAGAAAACAUG
- binding signal (PUM1 PUF domain R5-TSR): 5.55 log2 enrichment (interaction score)
- binding signal (PUM1 PUF domain R5-QQR): 6.22 log2 enrichment (interaction score)
- binding signal (PUM1 PUF domain R5-RKI): 3.24 log2 enrichment (interaction score)
- binding signal (PUM1 PUF domain R5-RHG): 5.64 log2 enrichment (interaction score)

Sequence: GGCUAGAACUAGUGGAUCCCCCGGCGCCCGGCGGCUCGAGCCCGGGUAAGUUUAAAUAGUCUGCAUGCCGCCGGGCGCCAUGCCUGCAGGUCGACUCUAGAAAACAUG
- binding signal (PUM1 PUF domain R7-RML): 2.71 log2 enrichment (interaction score)

Sequence: GGCUAGAACUAGUGGAUCCCCCGGCGCCCGGCGGCUCGAGCCCGGGUAAGUGUAAAUCGUCUGCAUGCCGCCGGGCGCCAUGCCUGCAGGUCGACUCUAGAAAACAUG
- binding signal (PUM1 PUF domain R1-RVS): 4.31 log2 enrichment (interaction score)
- binding signal (PUM1 PUF domain R1-RGS): 2.68 log2 enrichment (interaction score)
- binding signal (PUM1 PUF domain R1-RRK): 2.94 log2 enrichment (interaction score)

Sequence: GGCUAGAACUAGUGGAUCCCCCGGCGCCCGGCGGCUCGAGCCCGGGUAAGUGUACAUAGUCUGCAUGCCGCCGGGCGCCAUGCCUGCAGGUCGACUCUAGAAAACAUG
- binding signal (PUM1 PUF domain R4-WSR): 2.55 log2 enrichment (interaction score)
- binding signal (PUM1 PUF domain R4-CNI): 3.63 log2 enrichment (interaction score)

Sequence: GGCUAGAACUAGUGGAUCCCCCGGCGCCCGGCGGCUCGAGCCCGGGUAAGUGUAAAUAGUCUGCAUGCCGCCGGGCGCCAUGCCUGCAGGUCGACUCUAGAAAACAUG
- binding signal (PUM1 PUF domain R6-FYS): 2.53 log2 enrichment (interaction score)
- binding signal (PUM1 PUF domain R6-GYR): 6.45 log2 enrichment (interaction score)
- binding signal (PUM1 PUF domain R5-RHG): 2.92 log2 enrichment (interaction score)
- binding signal (PUM1 PUF domain R6-GFA): 2.37 log2 enrichment (interaction score)
- binding signal (PUM1 PUF domain R6-MYS): 4.63 log2 enrichment (interaction score)
- binding signal (PUM1 PUF domain R5-PMG): 0.4 log2 enrichment (interaction score)
- binding signal (PUM1 PUF domain R8-RHE): 2.1 log2 enrichment (interaction score)

Sequence: GGCUAGAACUAGUGGAUCCCCCGGCGCCCGGCGGCUCGAGCCCGGGUAAGCGUAAAUAGUCUGCAUGCCGCCGGGCGCCAUGCCUGCAGGUCGACUCUAGAAAACAUG
- binding signal (PUM1 PUF domain R8-RHE): 3.02 log2 enrichment (interaction score)

Sequence: GGCUAGAACUAGUGGAUCCCCCGGCGCCCGGCGGCUCGAGCCCGGGUAAGUGUAAUUAGUCUGCAUGCCGCCGGGCGCCAUGCCUGCAGGUCGACUCUAGAAAACAUG
- binding signal (PUM1 PUF domain R3-RVS): 2.78 log2 enrichment (interaction score)
- binding signal (PUM1 PUF domain R3-LSR): 4.8 log2 enrichment (interaction score)
- binding signal (PUM1 PUF domain R3-LFA): 2.26 log2 enrichment (interaction score)

Sequence: GGCUAGAACUAGUGGAUCCCCCGGCGCCCGGCGGCUCGAGCCCGGGUAAGUGCAAAUAGUCUGCAUGCCGCCGGGCGCCAUGCCUGCAGGUCGACUCUAGAAAACAUG
- binding signal (PUM1 PUF domain R6-GYR): 5.76 log2 enrichment (interaction score)

Sequence: GGCUAGAACUAGUGGAUCCCCCGGCGCCCGGCGGCUCGAGCCCGGGUAAGUGUUAAUAGUCUGCAUGCCGCCGGGCGCCAUGCCUGCAGGUCGACUCUAGAAAACAUG
- binding signal (PUM1 PUF domain R5-RHG): 5.88 log2 enrichment (interaction score)
- binding signal (PUM1 PUF domain R5-PMG): 3.73 log2 enrichment (interaction score)

Sequence: GGCUAGAACUAGUGGAUCCCCCGGCGCCCGGCGGCUCGAGCCCGGGUAAGUGUAAAUUGUCUGCAUGCCGCCGGGCGCCAUGCCUGCAGGUCGACUCUAGAAAACAUG
- binding signal (PUM1 PUF domain R1-RVS): 3.69 log2 enrichment (interaction score)
- binding signal (PUM1 PUF domain R1-RGS): 2.53 log2 enrichment (interaction score)
- binding signal (PUM1 PUF domain R1-RRK): 2.68 log2 enrichment (interaction score)

Sequence: GGCUAGAACUAGUGGAUCCCCCGGCGCCCGGCGGCUCGAGCCCGGGUAAGUGUAAGUAGUCUGCAUGCCGCCGGGCGCCAUGCCUGCAGGUCGACUCUAGAAAACAUG
- binding signal (PUM1 PUF domain R3-LSR): 5.61 log2 enrichment (interaction score)
- binding signal (PUM1 PUF domain R3-LFA): 4.36 log2 enrichment (interaction score)

Sequence: GGCUAGAACUAGUGGAUCCCCCGGCGCCCGGCGGCUCGAGCCCGGGUAAGUGUAAAUGGUCUGCAUGCCGCCGGGCGCCAUGCCUGCAGGUCGACUCUAGAAAACAUG
- binding signal (PUM1 PUF domain R1-RVS): 1.89 log2 enrichment (interaction score)
- binding signal (PUM1 PUF domain R1-RGS): 0.85 log2 enrichment (interaction score)

Sequence: GGCUAGAACUAGUGGAUCCCCCGGCGCCCGGCGGCUCGAGCCCGGGUAAGUGUAUAUAGUCUGCAUGCCGCCGGGCGCCAUGCCUGCAGGUCGACUCUAGAAAACAUG
- binding signal (PUM1 PUF domain R4-WSR): 1.87 log2 enrichment (interaction score)
- binding signal (PUM1 PUF domain R4-NFS): 3.51 log2 enrichment (interaction score)
